Screening results deposited in PubChem by several laboratories.
This is a sample that favours compounds with a hit; in the whole collection about 28% have one here.
CYP2C19 activ = human CYP2C19 activators, primary screen, biochemical, luminescence; Cytochrome P450 2C19 (Homo sapiens), P33261; recombinant CYP2C19, luciferin-H EGE luminescence; active compounds read high; 0 = fully inhibited enzyme, 1 = untreated enzyme; activation factor at 5 µM; 96,000 tested, under 10 active;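 active = activation factor of at least 2 at 5 µM in the primary screen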;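 note: 0 = wells with 2.5 mM tranylcypromine and 1 = vehicle-only wells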
D1 mod = D1 CRE-luciferase signal change, two-sided – cell-based, HEK293 D1, dopamine EC30, D1 allosteric modulator project, primary screen | D(1A) dopamine receptor (Homo sapiens), P21728 | dopamine EC30 potentiation; actives deviate in either direction | B-score at 10 µM | actives 5.9% (n = 58,000);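 active = luminescence count or its row- and column-corrected plate score outside the 99.7% band of the plate's sample wells, on either side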
Target sequence (P21728 whole entry, looked up): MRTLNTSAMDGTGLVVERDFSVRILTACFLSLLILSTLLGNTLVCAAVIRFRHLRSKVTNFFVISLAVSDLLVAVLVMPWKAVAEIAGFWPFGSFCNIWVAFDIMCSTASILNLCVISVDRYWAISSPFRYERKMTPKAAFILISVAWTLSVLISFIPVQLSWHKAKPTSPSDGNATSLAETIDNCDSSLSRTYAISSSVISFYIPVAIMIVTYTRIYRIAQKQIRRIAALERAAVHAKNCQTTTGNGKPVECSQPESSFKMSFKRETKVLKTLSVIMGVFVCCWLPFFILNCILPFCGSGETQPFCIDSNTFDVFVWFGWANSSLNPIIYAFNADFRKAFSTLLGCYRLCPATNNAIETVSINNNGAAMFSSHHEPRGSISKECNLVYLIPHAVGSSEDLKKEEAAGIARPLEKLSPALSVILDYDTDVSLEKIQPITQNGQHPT
CYP2C9 inh = blockers of cytochrome P450 2C9 activity – biochemical, luminescence, ADME assay, primary screen; P11712; CYP2C9 Supersomes, luciferin-H conversion; inhibition, % at 5 µM; actives 20% (n = 96,000);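 active = blocking of liver enzyme CYP2C9 beyond about 50% at 5 µM, limit read from the data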
CYP2C9 activ = human CYP2C9 activators, primary screen, biochemical, luminescence; actives 1.4% (n = 96,000); Cytochrome P450 2C9 (Homo sapiens), P11712; AID 1024, 2008; activation factor at 5 µM; recombinant CYP2C9, luciferin-H conversion; active compounds read high; factor 1 = untreated enzyme, 0 = blocked;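 active = activation factor of 2 or more for CYP2C9 at a 5 µM dose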;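 note: 0 = sulfaphenazole-blocked wells and 1 = vehicle-only wells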
CYP2C19 inhib = blockers of cytochrome P450 2C19 activity – biochemical, luminescence, ADME assay, primary screen | P33261 | CYP2C19 Supersomes, luciferin-H EGE luminescence, 30 min | inhibition, % at 5 µM | actives 21% (n = 96,000);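 active = CYP2C19 inhibition above a set limit at 5 µM in the primary screen, cut at about 50% in these data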;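 note: plate controls were negative control wells for no effect and 2.5 mM tranylcypromine positive control for full effect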
DAT uptake mod = changed hDAT dopamine uptake under cocaine IC80, either direction, primary screen, cocaine antagonist project, cell-based, LLC-PK1 hDAT, [14C]-dopamine uptake, MLSMR. B-score at 10 µM. actives 1.3% (n = 110,000). LLC-PK1 hDAT cells, [14C]-dopamine uptake with cocaine IC80; actives deviate in either direction. Sodium-dependent dopamine transporter (Homo sapiens), Q01959;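 active = Z score or B-score, a plate-position-corrected score, falls beyond the plate's 99.7% confidence bounds, in either direction; inactive = both scores lie inside the 99.7% bounds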;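 note: scored against the spread of the other compound wells on the same plate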
Starred values were filed as active, the others as inactive; nt = no result given.

SMILES	CYP2C19 activ	D1 mod	CYP2C9 inh	CYP2C9 activ	CYP2C19 inhib	DAT uptake mod
O=C(c1ccc(Cl)cc1)N1CCC(O)(CSc2ccc(Cl)cc2)CC1	0.8	nt	28.5	0.7	22.6	0.595
COc1cc(S(=O)(=O)N2CCOCC2)ccc1NC(=O)COC(=O)CC12CC3CC(CC(C3)C1)C2	0.3	nt	81.7*	0.2	69.3*	0.53
CCOC(=O)[C@@H]1[C@H]2COc3ccc(Br)cc3[C@@H]2N2C(=O)N(c3ccc(Cl)cc3)C(=O)[C@]12C	nt	nt	nt	nt	nt	-0.319
O=C(CN1C(=O)CSc2ccccc21)NC1CCCC1	0.8	0.252	-126.9	2.3*	15.1	nt
COc1ccc(-n2nnnc2/C=C\Nc2ccccc2C(=O)c2ccccc2)cc1	0.5	nt	-20.9	1.2	50.6*	2.22
COc1ccc(/C=C/C(=O)c2sc(-c3ccccc3)nc2C)cc1	1	nt	12.4	0.9	-4.9	2.26
CCn1nc2cc(C(=O)NCCc3cccs3)ccc2c1OC	0.8	nt	4.3	1	15.2	0.543
Cc1ccc2c(c1)N(CCCC(=O)NCCCN1CCCC1=O)C(=O)CO2	nt	-0.588	nt	nt	nt	nt
O=C(Cc1ccc(F)cc1)Nc1c2c(nn1-c1cccc(Cl)c1)CS(=O)C2 (stereo not drawn)	0	-0.218	37.6	0.6	100.4*	-0.205
Cc1cc(C)n(-c2nnc(C)n2NS(C)(=O)=O)n1	1.1	0.476	-24.9	1.2	-7.2	0.613
CCOC(=O)C1Cc2c([nH]c3ccccc23)C(C)N1 (stereo not drawn)	0.2	0.413	-11.3	1.1	81.8*	-0.4
CCN(CC)c1ccc(NC(=O)OC)cc1	0.9	nt	62.6*	0.4	9.6	0.0327
O=[N+]([O-])c1ccc(Sc2ccccc2Cl)nc1	0.4	nt	0.7	1	62.3*	0.15
CCOc1ccccc1NC(=O)C1CCCCN1S(=O)(=O)c1ccc(F)cc1 (stereo not drawn)	0.4	nt	-187.8	2.9*	63.7*	-1.23
COc1cccc(/C=N/n2cncn2)c1OCC#N	0.2	-0.609	25.4	0.7	77.6*	-1.22
O=C1NCC2=C1C(c1ccc(Br)cc1)Nc1ccccc1N2 (stereo not drawn)	0.8	-0.761	54.9*	0.5	21.6	-0.0436
CCOC(=O)c1cccc(NC(=O)CSc2nnc(-c3ccncc3)n2CCCOC)c1	0.5	-0.091	63.7*	0.4	50.3*	0.0846
COCCNC(=O)CN(C(=O)Cn1nnc2ccccc21)c1ccc(C)c(F)c1	nt	nt	nt	nt	nt	0.019
CC1=CC(C)(C)Nc2ccc(OC(=O)C(Cc3ccccc3)N3C(=O)c4ccccc4C3=O)cc21 (stereo not drawn)	0.9	nt	55.7*	0.4	8.1	0.0415
O=C1Nc2cc3c(cc2Sc2ccccc21)OCCO3	0.7	1.26	-6.3	1.1	26.4	0.776
CCOc1ccccc1N1CCN(C(=O)c2ccncc2)CC1	0	-0.297	66.9*	0.3	99.3*	-1.53
O=C(CSc1nnnn1-c1ccc(F)cc1)Nc1ccc(N2CCOCC2)c(Cl)c1	1	nt	-8.9	1.1	-4.3	0.026
C/C(=C\c1ccco1)C1C(C#N)=C(N)Oc2n[nH]c(-c3ccccc3)c21 (stereo not drawn)	0.9	2.41	48.1	0.5	14.2	-0.6
CCCC(=Nc1ccccc1)C1=C(O)C(C(=O)OC)C(C)(C)CC1=O (stereo not drawn)	0.3	nt	45.3	0.5	69.2*	-0.117
COC(=O)c1[nH]c2ccc(C)cc2c1NS(=O)(=O)c1ccc(F)cc1	0.2	-0.017	35.9	0.6	76.8*	-0.0457
SMILES	CYP2C19 activ	D1 mod	CYP2C9 inh	CYP2C9 activ	CYP2C19 inhib	DAT uptake mod
Cc1ccc(-c2nc(SCC(=O)NCC3CCCO3)c(-c3ccccc3)[nH]2)cc1 (stereo not drawn)	nt	nt	nt	nt	nt	1.04
COC(=O)c1ccc(/C(O)=C(\C#N)c2nc3ccccc3s2)cc1	1	0.0157	58.3*	0.4	3.1	-0.177
Cc1cc(C)n(C(=O)CNC(=O)Cc2ccccc2)n1	0.8	-0.339	-58.6	1.6	17.1	-0.716
CCOC(=O)c1sc(NC(=O)CSc2ncn[nH]2)c(C#N)c1C	0.2	1.65	81.8*	0.2	79.3*	0.00729
COC(=O)/C(=C\Nc1ccc(Cl)c2ccccc12)c1ncc(C(F)(F)F)cc1Cl	0.7	nt	76.5*	0.2	33.1	0.439
C=CCn1c(=O)n(CCOC)c(=O)c2sc3ccccc3c21	0.9	2.49	10.8	0.9	11.0	-1.5
COc1ccccc1NC(=O)Nc1ccnn1Cc1cccs1	0.4	-0.453	29.5	0.7	63.0*	nt
CC(=O)/C=N/Nc1ccccc1	1.1	nt	60.1*	0.4	-6.2	0.121
Cc1cc(C)nc(-n2c(Nc3ccccc3)cc(=O)c3c(C)n(-c4ccccc4)c(=O)nc32)n1	nt	0.22	nt	nt	nt	nt
O=P1(O)C=C(c2ccccc2)NC(c2ccccc2)=C1	1	-0.32	-0.6	1	-0.9	0.0341
COCCCNC(=O)CCn1c(=O)c2ccccc2n(CC(=O)Nc2ccccc2C)c1=O	1.1	nt	40.9	0.6	-8.7	-0.0112
O=C(Cn1ncc2c1-c1ccccc1OC2)N(Cc1ccco1)C1CCCCC1	0.8	3.91	36.0	0.6	19.1	-0.232
COc1ccc(-n2c(COc3cccc4ccccc34)nnc2SCC(=O)NCc2ccco2)cc1	0.7	nt	55.3*	0.4	27.8	1.46
CCc1nnc(NC(=O)CSc2nnc(-c3ccccc3NC(=O)c3ccccc3)o2)s1	0.9	-0.355	50.7*	0.5	10.9	1.71
CCOC(=O)CC(=O)CSc1ccc2nnc(-c3cccc(F)c3)n2n1	1	-0.693	49.5	0.5	-2.2	0.127
O=C(Nc1cccc(Cl)c1)N(CCN1CCOCC1)Cc1ccccc1F	0.6	nt	92.5*	0.1	39.6	-0.037
CCCN(CCC)C(=O)Cn1c(=O)n(CCC(=O)NCCc2ccccc2)c(=O)c2ccccc21	0.8	nt	72.3*	0.3	17.4	-7.96*
CCOC(=O)N1CCN(C(=O)CN(C2CCCCC2)S(=O)(=O)c2ccc(C)cc2)CC1	0.8	-0.612	23.6	0.8	21.6	0.437
Cc1cc(C)c(S(C)(=O)=O)c(Oc2cccc(Cl)c2)n1	0.9	nt	12.4	0.9	14.3	0.404
COCC(=O)n1nc(NCc2ccc(OC)cc2)nc1NCc1ccc(OC)cc1	0.8	1.47	37.0	0.6	21.2	0.533
O=C(COn1nnc2ccc(Cl)cc21)NCc1ccccc1	0.5	-1.24	-15.8	1.2	47.1	0.368
Cc1cccn2c(=O)c3cc(C(=O)NCCc4ccccc4)c(=N)n(CCCn4ccnc4)c3nc12	0.4	nt	57.8*	0.4	55.1*	-0.0686
